Source: PubChem BioAssay (National Center for Advancing Translational Sciences (NCATS))
Most compounds without a hit are left out; they make up all but 19% or so of the library.
Lassa entry inh = inhibitors of Lassa virus binding or cell entry | Lassa virus pseudotype entry inhibition, cell reporter | 300,000 compounds, 1.2% hits | Potency, µM (highest dose often 37.9 µM), inactives show top-dose activity change, negative = inhibition, hits mostly inhibitors; calls by dose curve; tested in HEK293 cells; also: potency is read from the fitted curve at half-maximal effect; % is scaled to controls: 0 for no effect and ±100 for the full control effect; nearly all actives have a fitted effect of over 50% in size
Pf growth 48h = P. falciparum growth inhibition at 48 hours (one generation) | P. falciparum luciferase growth in erythrocytes, 48 h | Potency, µM (top dose mostly 28.7 µM), without a hit: at the top dose activity change, negative = inhibition, hits mostly inhibitors | 310,000 compounds, 5.9% hits; also: potency is read from the fitted curve at half-maximal effect; % is scaled to controls: 0 for no effect and ±100 for the full control effect
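Firefly luciferase activity from engineered P. falciparum reports growth; inhibitors lower the luminescent signal. Cultures contained 2% hematocrit erythrocytes at 0.1% final parasitemia.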
CHX counter = affects cycloheximide protein synthesis inhibition readout, counter-screen; max response, %; cell reporter, cycloheximide protein synthesis inhibition counterscreen; 300,000 compounds, 12% hits; in the data active = max response mostly above about 13%, no sharp cut-off; inactive = mostly below about 14%; also: read at 38.3 µM for the half of the compounds with a filed dose; 0% is about no effect
Shiga toxin inh = blocks Shiga toxin action in Vero cells; Vero cells, Shiga toxin protein synthesis inhibition reporter; inhibition, % at 38.7 µM; 290,000 compounds, 9.2% hits; in the data active = inhibition mostly above about 28%, no sharp cut-off; inactive = mostly below about 43%; also: 0% is about no effect
Marburg entry inh = inhibitors of Marburg virus binding or cell entry. Marburg virus pseudotyped entry inhibition, cell reporter. Potency, µM (doses to about 37.8 µM), for the others: at the top dose activity change, negative = inhibition, actives largely listed as inhibitors. 300,000 compounds, 1.8% hits; calls by dose curve; tested in HEK293 cells; also: potency is read from the fitted curve at half-maximal effect; % is scaled to controls: 0 for no effect and ±100 for the full control effect
Pf growth 96h = P. falciparum growth inhibition at 96 hours; P. falciparum luciferase reporter growth, 96 h; Potency, µM (highest dose often 28.7 µM), inactives show at the top dose activity change, negative = inhibition, most hits filed as inhibitors; 320,000 compounds, 6.9% hits; AID 504834; also: potency is read from the fitted curve at half-maximal effect; % is scaled to controls: 0 for no effect and ±100 for the full control effect
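Erythrocytes infected with luciferase-expressing P. falciparum were dispensed at 2% hematocrit and 0.05% parasitemia (final), then incubated with compounds 96 hours at 37 C in 5% CO2. Luminescence after detection reagent addition reported growth.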
* marks the source's active call; other numbers are inactive results; ? = inconclusive; . = no result given; [ ] = another dose, or the depositor's remark. Unless noted, calls follow the shape of the dose curve; as a rule, active = well fitted inhibition curve with a large enough effect; inconclusive = small, poorly fitted or top-dose-only effect, or another doubt; inactive = no such curve, though single readings can be large or run the other way.

SMILES	Lassa entry inh	Pf growth 48h	CHX counter	Shiga toxin inh	Marburg entry inh	Pf growth 96h
CCOC(=O)CCNC(=O)CCc1nnc(CCCc2ccccc2)o1	19%[46.1 µM]	14%	29*	96*	4%[46.1 µM]	12%
COc1nccnc1NS(=O)(=O)c1ccc(NC(=O)c2ccc(F)cc2)cc1	-10%[46.1 µM]	7%	-4	-9	8%[46.1 µM]	?
COC(=O)CNC(=O)C1(C)C=CCN1C(=O)c1ccccc1 (stereo unspecified)	21%	19%	40*	94*	-3%	-13%
COc1ccc(S(=O)(=O)Nc2ccccc2C(F)(F)F)cc1	8%	15%	5	-23	-9%	28%
Cc1cccc(NCN2C(=O)C3C4C=CC(C4)C3C2=O)c1 (stereo unspecified)	22%	.	11	-5	10%	13%
O=C(C1CC1)N1CCc2cc(S(=O)(=O)NC3CCN(Cc4ccccc4)CC3)ccc21	-18%	8%	-2	-6	?	.
Cc1nc2cc(-c3ccccc3)nn2c(C)c1CCC(=O)Nc1ccc(F)cc1F	-4%[46.1 µM]	.	.	.	4%[46.1 µM]	.
CC(=O)Nc1ccc(S(=O)(=O)N2CCC(c3ccncc3)CC2)cc1	-7%[46.1 µM]	.	.	.	.	.
COc1cccc(/C=N/Nc2ncc(C)c(=O)[nH]2)c1OC	.	1%	-1	-4	4%	24%
O=C(COc1ccccc1)Nc1ccc2[nH]ncc2c1	.	-11%	-1	-3	.	29%
Cc1cccc(OCCN2C(=O)C(=O)c3cc(C)ccc32)c1	?	11%	1	20	?	?
COc1cc(C(=O)Oc2ccc3c(c2)OCC3=O)cc(OC)c1OC	10%	34%	-2	-12	-3%	?
Cn1c(=O)c2c(ncn2CC(=O)N2CCN(S(=O)(=O)c3ccc(F)cc3)CC2)n(C)c1=O	.	14%	.	.	.	0%
COc1cccc(NC(=S)N2CCN(S(C)(=O)=O)CC2)c1	-6%[46.1 µM]	12%	-1	-16	?	4.1µM*
COc1ccc(C(=O)Cc2ccc(F)cc2)c(OC)c1	13%	105%	64*	80*	?	?
Cc1cc(=O)oc2cc(OCC(=O)NC3CCN(Cc4ccccc4)CC3)ccc12	.	?	8	-7	.	-25%
CCOc1ccc(NC(=O)NC(C)c2ccc3c(c2)OCO3)cc1 (stereo unspecified)	-23%[46.1 µM]	?	2	6	-4%[46.1 µM]	17%
Cc1ccc2cc(C)c3nnc(SCC(=O)c4cccs4)n3c2c1C	?	-1%	38*	26	3%	51%
CC(C)(C)OC(=O)N1CCC(c2c(C(=O)Nc3cccc(C(F)(F)F)c3)cnn2-c2ccc(F)cc2F)CC1	-15%[46.1 µM]	.	.	.	.	.
CCOC(=O)CSC1=C(C#N)C(c2ccco2)C(C(=O)Nc2cccc(C(F)(F)F)c2)=C(C)N1 (stereo unspecified)	28%[14.3 µM]	10µM*	-2	-8	21%	5%
COc1ccc(C(=O)/C=C/c2ccccc2)c(OC)c1	.	-63%	32*	54*	.	?
CCC1(c2ccccc2)NC(=O)N(CC(=O)Nc2cccc(S(=O)(=O)N3CCCCC3)c2)C1=O (stereo unspecified)	-25%	?	.	.	?	?
CCN(CC)CCNC(C(=O)Nc1ccc([N+](=O)[O-])cc1Br)c1ccccc1 (stereo unspecified)	1%	-16%	-3	-4	?	?
CC[C@@H]1CC=C[C@H]2[C@H]1C(=O)N(Cc1ccccc1)[C@H]2c1ccoc1	.	12µM*	12*	58*	.	?
COc1c(NC(C)=O)c2ccccc2c2ccccc12	4%	7%	-2	-8	?	-1%
CCN(CC)C(=O)Cn1cc(C(=O)C(=O)Nc2ccc3c(c2)OCCO3)c2ccccc21	?	8%	48*	103*	?	-6%
COc1ccc2c(c1)C(C)CC(C)(C)N2C(=O)CSc1nc2ccccc2s1 (stereo unspecified)	?	?	-3	-12	?	10µM*
CCN(CC)CC1CCN(c2ncc3ncnc(Nc4ccc(F)c(Cl)c4)c3n2)CC1	.	.	-17	-15	.	.
